Test results: PubChem BioAssay (NCATS)
Inconclusive results are not listed. A call without a number means that no potency is given here. Calls of active or inactive are those of the source. The call rests on the fitted dose curve; in most records, active means well fitted inhibition curve with a large enough effect; inconclusive means small, poorly fitted or top-dose-only effect; inactive means no such curve, though single readings can be large or run the other way.

Experiment: S16 Schwann cell PMP22 intronic element firefly luciferase assay (AID 624032); further: nearly all actives have a fitted effect of over 30% in size
Conditions: S16 rat Schwann cells, PMP22 element FLuc, 24 h; series mostly up to 57.5 µM
From the text: Charcot-Marie-Tooth-Association [CMTA]
National Center for Advancing Translational Sciences [NCATS]
Charcot-Marie-Tooth (CMT) disease was first characterized by Jean-Martin Charcot and Pierre Marie in France and, independently, by Howard Henry Tooth in England in 1886. CMT is one of the most common inherited neurological diseases, affecting approximately 1 in 2,500 Americans. […] The most prevalent type of CMT is known as CMT1A and caused by a duplication of the PMP22 gene which leads to over-expression of this protein. PMP22 is a glycosylated intrinsic membrane protein accounting for 2-5% of the myelin protein content, and its over-expression results in demyelination and subsequently axonal loss.
A pair of cellular transcription-based assays was developed in the S16 rat Schwann cell lines (Hai, M., et al., 2002) stably transfected with orthogonal reporters - firefly luciferase (Fluc) and beta-lactamase (beta-Lac) - whose expression is driven by an intronic regulatory element of the PMP22 gene (Jones, E.A., et al., 2011) to recapitulate endogenous expression of PMP22. The current assay employs Fluc to report on PMP22 expression. A comprehensive library of approved drugs, the NCGC Pharmaceutical Collection (Huang, R., et al., 2011), was screened in the cross-validating platform of the orthogonal reporter assays to identify drug modulators inhibitory towards PMP22 expression.
A set of counter-screens was devised to address non-specific activity of the library. An ATP-dependent CellTiter-Glo assay (developed by Promega Corp) was utilized to control cell viability. In addition, biochemical Fluc enzyme assay was performed to assess direct inhibition of the Fluc enzymatic activity.
Hai, M., Muja, N., DeVries, G.H., Quarles, R.H. and Patel, P.I. Comparative analysis of Schwann cell lines as model systems for myelin gene transcription studies. J Neurosci Res, 2002. 69(4): pp 497-508
Huang, R., Southall, N., Wang, Y., Yasgar A., Shinn P., Jadhav, A. , Nguyen, D.-T. and Austin, C.P., The NCGC pharmaceutical collection: a comprehensive resource of clinically approved drugs enabling repurposing and chemical genomics. Sci Transl Med, 2011. 3(80): p. 80ps16.
S16 Schwann cell PMP22 intronic element firefly luciferase assay
The FLuc-expressing S16 cells were seeded in white solid 1536-well plates at between 500-750 cells/4uL in DMEM medium containing 10% FBS, w/o phenol red. After overnight incubation at 37 degree Celsius/5% C02, 23 nL of compounds or DMSO were delivered to each well using a pin tool, followed by 24h-incubation at 37 degree Celsius/5% C02. Then 4 uL ONE-Glo luminescent substrate mix (Promega) was added to each well. Luminescence was measured on a ViewLux plate reader (Perkin Elmer). The % activity was determined by normalizing to the average readings of PTC124 (a positive control) - treated cells relative to DMSO-treated cells (0% Activity). The concentration-effect curves were then classified based on curve quality (r2), response magnitude and degree of measured activity.
Potency means the concentration at half of the fitted maximal effect.

SMILES	Potency
CCN(CC)CCNC(=O)COc1ccc(Cl)cc1	inactive
CN=C(NC#N)NCCSCc1csc(N=C(N)N)n1	inactive
Cc1cccn2c(=O)c(-c3nnn[nH]3)cnc12	inactive
CC(=O)N(O)CCCCCNC(=O)CCC(=O)N(O)CCCCCNC(=O)CCC(=O)N(O)CCCCCN	inactive
O=C(OCCOCCO)c1ccccc1Nc1cccc(C(F)(F)F)c1	inactive
CC(C)(CO)[C@@H](O)C(=O)NCCCO	inactive
Cc1c(C(C)C)c(=O)n(-c2ccccc2)n1C	inactive
CCCCN1CCCC1C(=O)Nc1c(C)cc(C)cc1C (stereo not given)	inactive
CCn1cc(C(=O)O)c(=O)c2cnc(N3CCCC3)nc21	inactive
CC(C)=CCC1C(=O)N(c2ccccc2)N(c2ccccc2)C1=O	inactive
COC(=O)[C@@H]1CC2=CC(=O)CC[C@]2(C)[C@@]23O[C@@H]2C[C@@]2(C)[C@@H](CC[C@@]24CCC(=O)O4)[C@H]13	inactive
NC(CO)(CO)CO	inactive
NCCC(O)(P(=O)(O)O)P(=O)(O)O	inactive
CCCCOc1ccc(OCCCN2CCOCC2)cc1	inactive
O=C(Nc1ccc(Cl)c(Cl)c1)C1CC1	inactive
CCCCc1nc(Cl)c(CO)n1Cc1ccc(-c2ccccc2-c2nn[nH]n2)cc1	inactive
CNCCC(Oc1ccccc1C)c1ccccc1 (stereo not given)	inactive
O=C(CCCN1CCC(O)(c2ccc(Br)cc2)CC1)c1ccc(F)cc1	inactive
CN(C)/N=N/c1nc[nH]c1C(N)=O	inactive
CC[N+](CC)(CCNC(=O)C(=O)NCC[N+](CC)(CC)Cc1ccccc1Cl)Cc1ccccc1Cl	inactive

SMILES	Potency
CCOc1ccc(Cc2nccc3cc(OCC)c(OCC)cc23)cc1OCC	2.45 µM (active)
NCCCC[C@H](N[C@@H](CCc1ccccc1)C(=O)O)C(=O)N1CCC[C@H]1C(=O)O	inactive
CCOc1ccc(NC(=O)CC(C)O)cc1 (stereo not given)	inactive
CN1CCN(CCCN2c3ccccc3Sc3ccc(S(=O)(=O)N(C)C)cc32)CC1	inactive
c1ccc(-c2ccc(C(c3ccccc3)n3ccnc3)cc2)cc1 (stereo not given)	inactive
C[C@]12CCC(=O)C=C1CC[C@H]1[C@@H]3CC[C@](O)(C(=O)CO)[C@@]3(C)C[C@H](O)[C@@]12F	inactive
Oc1ccc(Cl)cc1Sc1cc(Cl)ccc1O	inactive
Oc1c(I)cc(I)c2cccnc12	8.09 µM (active)
CCCCCCCCCCCCCCCCCC(=O)OCC(O)CO (stereo not given)	inactive
Nc1ccc(C(=O)Nc2ccccc2N)cc1	inactive
Oc1c(I)cc(Cl)c2cccnc12	11.4 µM (active)
Nc1cc(Cl)c(NC2=NCCN2)c(Cl)c1	inactive
COc1cc(OC)cc(OC)c1	inactive
Cc1ccnc(NS(=O)(=O)c2ccc(N)cc2)n1	inactive
O=c1c(-c2ccccc2)c1-c1ccccc1	3.22 µM (active)
O=C(O)CNC(=O)c1ccccc1	inactive
CC(C)(Oc1ccc(Cl)cc1)C(=O)O	inactive
Oc1c(Cl)cc(Cl)cc1Sc1cc(Cl)cc(Cl)c1O	18.1 µM (active)
Cc1cc(O)c(C(C)C)cc1Cl	inactive
c1ccc(CNCCNCc2ccccc2)cc1	inactive
